Experimental data reported in PubChem BioAssay AID1918 (Vanderbilt High Throughput Screening Facility, 2009).
The whole screen tested about 130,000 compounds, of which about 2,500 (1.9%) were called active. This is one part of a sample in which actives are shown more often than they occur.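 The calls were made as follows: active = signal ratio slope over the read window, or its plate-corrected B-score, at least 3 SD from the plate mean, either direction; inactive = the rest.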

What follows are molecules tested against ATP-sensitive inward rectifier potassium channel 1 (Homo sapiens) (UniProt P48048) (assay: ROMK potassium channel modulators, primary screen, cell-based, thallium flux, MLSMR library (AID 1918;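 also: B-score of the F/F0 ratio slope over 7 to 12 s after thallium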)). Conditions: Tet-inducible ROMK, thallium flux fluorescence; at 10 µM; actives lie on both sides.
Chain of ATP-sensitive inward rectifier potassium channel 1 (Homo sapiens) (P48048 whole entry, looked up): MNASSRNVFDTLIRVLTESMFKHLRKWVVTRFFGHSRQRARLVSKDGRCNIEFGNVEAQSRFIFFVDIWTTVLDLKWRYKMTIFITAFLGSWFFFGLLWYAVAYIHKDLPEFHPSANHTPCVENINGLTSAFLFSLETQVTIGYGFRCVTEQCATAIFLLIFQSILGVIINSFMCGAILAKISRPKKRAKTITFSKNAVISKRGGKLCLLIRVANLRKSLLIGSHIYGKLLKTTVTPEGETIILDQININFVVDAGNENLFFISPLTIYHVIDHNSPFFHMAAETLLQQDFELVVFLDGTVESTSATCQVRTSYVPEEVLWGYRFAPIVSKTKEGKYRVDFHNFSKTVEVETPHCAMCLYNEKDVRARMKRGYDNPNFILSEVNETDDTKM

B-score, active:
O=C(/C=C/c1ccc(N2CCOCC2)cc1)c1ccccc1 -3.77
COc1cc2c(cc1OC)C(/C=C/c1ccco1)=NCC2 -7.44
CCOc1ccc2nc(N3CCCN(C(=O)Nc4ccccc4C)CC3)c(C#N)cc2c1 -5.81
Fc1ccc2[nH]c3c(N4CCN(Cc5ccc6c(c5)OCO6)CC4)ncnc3c2c1 -3.14
COCCNC(=O)/C(C#N)=C/c1cccc(OCc2ccccc2)c1 -2.75
O=C(Nc1ccccc1-c1ccccc1)c1cccs1 -3.72
CCn1c(/C=C/Nc2ccccc2)[n+](CC)c2ccc(C(=O)OCC(F)(F)F)cc21 -3.51
CSc1cccc(NC(=S)N(Cc2ccccc2)Cc2ccccn2)c1 -1.37
COc1ccc([N+](=O)[O-])cc1N(CC(O)CN(CC(C)C)CC(C)C)S(=O)(=O)c1ccc(C)cc1 (configuration not stated) -3.76
Cc1cccc(Oc2c([N+](=O)[O-])c(=O)n(C)c3ccccc23)c1 -2.67
CCOc1cc(C(=O)N2CCc3cc(OC)c(OC)cc3C2)ccc1OC(F)F 4.09
CCOC(=O)Cc1csc(SCC(=O)NC(C)C23CC4CC(CC(C4)C2)C3)n1 (configuration not stated) -3.3

B-score, inactive:
CC(NC(=O)c1ccc(N2CCNCC2)c([N+](=O)[O-])c1)C12CC3CC(CC(C3)C1)C2 (configuration not stated) -1.39
COc1ccc(CCNC(=O)COC(=O)Cc2cc(OC)c(OC)c(OC)c2)cc1 0.986
CCOC(=O)CSc1nc2c(sc(=S)n2CCc2ccccc2)c(=O)n1Cc1ccco1 0.0111
N#Cc1c(-c2ccc(Cl)cc2)c2c([nH]c1=S)CCCC2 -0.344
Cc1ccc2nc(COc3ccc(N(C)S(=O)(=O)c4ccccc4)cc3)cc(=O)n2c1 0.648
CCOC(=O)Cc1csc(NC(NC(=O)OCC)(C(F)(F)F)C(F)(F)F)n1 1.5
Cc1ccc(S(=O)(=O)N2CCC(N3CCCCCC3)CC2)cc1 0.651
COCCN(CCOC)C(=S)Nc1ccccc1Cl 0.00438
COc1ccc2c(c1)CCC/C2=N\OC(=O)c1ccccc1F -0.245
CN(C)c1ccc(/C=N\S(=O)(=O)c2ccccc2)cc1 0.722
CC(C)(C)n1nnnc1C(c1ccc2ncccc2c1)N1CCSCC1 (configuration not stated) -0.18
O=C(NCc1ccc2c(c1)OCO2)c1ccc2c(c1)C(=O)N(CC1CCCO1)C2=O (configuration not stated) 0.455
Cc1noc(C)c1C(=O)OCC(=O)/C=C1\N(C)c2ccccc2C1(C)C -0.053
O=C(N/N=C/c1ccc(OCC2COCCO2)cc1)c1ccc(Br)cc1 (configuration not stated) 0.0877
OCC1(Cc2ccccc2)CCN(Cc2cc3ccccc3o2)CC1 -2.42
S=c1[nH]nc(-c2ccccc2)n1/N=C/c1c[nH]c2ccccc12 1.36
Cc1cccc(C)c1OCC(O)CN1CCCCC1 (configuration not stated) 0.161
O=C(O)c1ccc(NC(=O)c2cccs2)cc1 -0.729
COc1ccc(NC(=O)COc2ccc(C(=O)OCC(=O)N(C)C3CCS(=O)(=O)C3)cc2OC)cc1 (configuration not stated) 0.348
C(=N\N1CCN(c2ccccn2)CC1)/C1=C(N2CCOCC2)C(=C/c2ccccc2)/CC1 -0.00313
Cc1cc(=O)oc2c1c(C)nn2-c1ccc(Cl)cc1 0.108
COc1ccc(-c2nc3cnccn3c2NC(C)(C)CC(C)(C)C)cc1O -0.227
O=C(N/N=C/c1ccccn1)c1ccc(S(=O)(=O)N2CCCCCC2)cc1 1.67
Cc1cccc(C(=O)Nc2ccccc2C(=O)NCc2cccnc2)c1 -0.294
Cc1ccc(-c2csc(NC(=O)c3cnccn3)n2)cc1C 1.18
NS(=O)(=O)c1ccc(NC(=O)/C=C/c2ccccc2Cl)cc1 0.913
Cn1cnc(S(=O)(=O)Nc2ccc3c(c2)OCCO3)c1 1.18
O=C(Nc1nc2ccc([N+](=O)[O-])cc2s1)c1ccc(S(=O)(=O)N2CCCc3ccccc32)cc1 -2.44
COC(=O)COc1ccc(C2NC(=O)NC(C)=C2C(=O)NCc2ccccc2)cc1OC (configuration not stated) 0.834
COc1ccc(N(CC(=O)Nc2ccc(C)cc2C)S(=O)(=O)c2ccccc2[N+](=O)[O-])c(OC)c1 -0.208
CCOc1ccc(C(C)C)cc1S(=O)(=O)n1nc(C)cc1C -0.531
Cc1cccc2cc(CN(C(=O)c3cccs3)c3ccccc3)c(=O)[nH]c12 0.321
COc1ccccc1-n1ccnc1SCC(=O)NC(C)(C)C -0.243
Cc1nc(-c2ccccc2)sc1C(=O)/C=C/N(C)C 0.143
O=C(CN1C(=O)NC2(CCCCCC2)C1=O)NC1CC1 -0.159
O=C(COC(=O)c1ccccc1F)Nc1cc(S(=O)(=O)N2CCOCC2)ccc1N1CCCC1 -0.699
O=C(CN(C(=O)c1csnn1)c1cccc(F)c1)NCc1ccc(F)cc1 0.442
O=S(=O)(c1ccccc1)N(CC(O)CN1CCCCC1)c1ccccc1 (configuration not stated) -0.476
CC(=O)N1CCN(c2cccc(C)c2C)CC1 -0.0972
COCCNC(=O)CCCn1c(=O)c2ccccc2n(Cc2cccc([N+](=O)[O-])c2)c1=O -1.13
CC(CC(=O)Nc1ccccc1)n1ccnc1 (configuration not stated) -0.543
CC(Oc1ccc2ccccc2c1)C(=O)NNC(=S)NC(=O)c1ccco1 (configuration not stated) 2.32
Cc1cc(=O)[nH]c2nnnn12 -0.253
CCS(=O)(=O)C1=NSC2=NC(=O)/C(=C\c3cc(C)n(-c4cccc(OC)c4)c3C)C(=N)N21 1.02
CCC(C)NC(=O)Cn1nc(C(F)(F)F)c2c1CCC2 (configuration not stated) -0.0332
CC(C)OCCCNC(=O)C1CC(=O)N(C2CCCCCCC2)C1 (configuration not stated) -0.488
Cc1ccc(C(=O)N/C(=C\c2ccco2)C(=O)NC2CCS(=O)(=O)C2)cc1 (configuration not stated) 0.484
CCOC(=O)Cc1csc(NC(=O)CSc2nc(C)cc(=O)[nH]2)n1 -0.406
COc1ccc(CCNC(=O)CSc2nnc(CNC(=O)c3cccs3)o2)cc1OC -0.208
CCC1(C)Cc2c(sc3nc(SC)nc(N)c23)CO1 (configuration not stated) -1.15
